# Assay outcomes from PubChem.
# Most compounds without a hit are left out; they make up all but 19% or so of the library.
# CHX counter = Cycloheximide Counterscreen for Small Molecule Inhibitors of Shiga Toxin; cell reporter, cycloheximide protein synthesis inhibition counterscreen; max response, %; 300,000 tested, 12% active; in the data active = max response mostly above about 13%, no sharp cut-off; inactive = mostly below about 14%; also: read at 38.3 µM for the half of the compounds with a filed dose; 0% is about no effect
# MARV entry inh = qHTS for inhibitors of binding or entry into cells for Marburg Virus; Potency, µM (series often up to 37.8 µM), for inactives: at the highest dose activity change, negative = inhibition, most hits filed as inhibitors; AID 540276, 2011; Marburg virus pseudotyped entry inhibition, cell reporter; 300,000 tested, 1.8% active; calls by dose curve; tested in HEK293 cells; also: potency is read from the fitted curve at half-maximal effect; % is scaled to controls: 0 for no effect and ±100 for the full control effect
# Pf growth 96h = Primary qHTS for delayed death inhibitors of the malarial parasite plastid, 96 hour incubation. P. falciparum luciferase reporter growth, 96 h. Potency, µM (titrated, usually from 28.7 µM), for the others: at the highest dose activity change, negative = inhibition, actives largely listed as inhibitors. 320,000 tested, 6.9% active. AID 504834, 2011; also: potency is read from the fitted curve at half-maximal effect; % is scaled to controls: 0 for no effect and ±100 for the full control effect
#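 Readout is luminescence from an integrated firefly luciferase in P. falciparum. Red cells, 2% hematocrit and 0.05% parasitemia final, were cultured with compound through two parasite generations (96 hours) at 37 C, 5% CO2.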
# Pf growth 48h = Primary qHTS for delayed death inhibitors of the malarial parasite plastid, 48 hour incubation | P. falciparum luciferase growth in erythrocytes, 48 h | 310,000 tested, 5.9% active | Potency, µM (doses to about 28.7 µM), for the others: at the top dose activity change, negative = inhibition, actives largely listed as inhibitors; also: potency is read from the fitted curve at half-maximal effect; % is scaled to controls: 0 for no effect and ±100 for the full control effect
#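 Luciferase-expressing P. falciparum in infected erythrocytes (2% hematocrit, 0.1% parasitemia final) in RPMI 1640/0.5% Albumax were exposed to compound for 48 hours at 37 C, 5% CO2; growth read as luminescence.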
# LASV entry inh = qHTS for Inhibitors of binding or entry into cells for Lassa Virus. Lassa virus pseudotype entry inhibition, cell reporter. Potency, µM (highest dose often 37.9 µM), inactives show at the top dose activity change, negative = inhibition, hits mostly inhibitors. 300,000 tested, 1.2% active; calls by dose curve; tested in HEK293 cells; also: potency is read from the fitted curve at half-maximal effect; % is scaled to controls: 0 for no effect and ±100 for the full control effect; nearly all actives have a fitted effect of over 50% in size
# Shiga inhibitor = A qHTS for Small Molecule Inhibitors of Shiga Toxin; Vero cells, Shiga toxin protein synthesis inhibition reporter; AID 2315, 2010; inhibition, % at 38.7 µM; 290,000 tested, 9.2% active; in the data active = inhibition mostly above about 28%, no sharp cut-off; inactive = mostly below about 43%; also: 0% is about no effect
# * marks the source's active call; other numbers are inactive results; ? = inconclusive; / = no result given; [ ] = another dose, or the depositor's remark. Unless noted, calls follow the shape of the dose curve; as a rule, active = well fitted inhibition curve with a large enough effect; inconclusive = small, poorly fitted or top-dose-only effect, or another doubt; inactive = no such curve, though single readings can be large or run the other way.
SMILES,CHX counter,MARV entry inh,Pf growth 96h,Pf growth 48h,LASV entry inh,Shiga inhibitor
Cc1cc(C(=O)NC2CCCc3c2cnn3-c2ccc(C)c(C)c2)n(C)n1 (configuration not stated),-1,/,?,?,/,-2
O=C(CSc1nc2ccccc2n1CC(=O)N1CCCC1)N1CCN(C(=O)c2ccco2)CC1,-2,10%,6.6µM*,-16%,5%,9
COc1ccc(NC(=O)c2ccccn2)cc1OC,61*,8%,222%,177%,-4%,90*
CCCOc1ccc(-c2nnn(CC(=O)Nc3cccc(C(=O)OC)c3)n2)cc1,-2,?,25%,/,-24%,-4
COc1ccc(-n2c(=O)c3ccccc3n(CC(=O)Nc3cc(C)on3)c2=O)cc1OC,-1,2%,?,-15%,5%,4
C/C(=N/OCO/N=C(\C)c1ccc(F)cc1F)c1ccc(F)cc1F,5,10%,-20%,3%,22%,-5
Cc1cc(S(=O)(=O)NC2CCCCC2)ccc1OCC(=O)NCc1ccccn1,-3,-23%,?,13µM*,0%,20
O=C(NCCOc1ccccc1)c1ccccc1[N+](=O)[O-],7,/,?,?,/,31
Cc1ccc(NC(=O)c2cc(-c3cc(C)c(C)cc3O)n[nH]2)cc1C,15*,/,2.6µM*,2.1µM*,/,9
CC1CCC(C(C)C)C(OC(=O)CSc2n[nH]c(=O)[nH]c2=O)C1 (configuration not stated),8,1%,13µM*,-10%,-8%,-14
CC(C)c1ncc(C(O)c2ccccc2)n1C (configuration not stated),-1,?,22%,8%,13%,8
Cc1ccccc1-n1nc(C)c2c1NC(=O)CSC2c1ccc(N(C)C)cc1 (configuration not stated),/,11%[46.1 µM],/,/,-4%[46.1 µM],/
O=C1CCCN1CC(CN1CCOCC1)Sc1nnnn1-c1ccccc1 (configuration not stated),-4,?,14%,25%,-1%[46.1 µM],-13
COC(=O)C(CCSC)NC(=O)c1cc2c(n(-c3ccc(C)cc3)c1=O)CC(C)(C)CC2=O (configuration not stated),/,-1%[46.1 µM],/,/,-4%[46.1 µM],/
O=C(COC(=O)C1CCC1)Nc1ccc(OC(F)F)cc1,-2,9%,25%,9%,-7%,17
COc1cc(OC)cc(C(=O)NCC2CCCN(C(=O)c3csc(C(C)C)n3)C2)c1 (configuration not stated),21*,7%,6%,6%,18%,-8
Cc1nn(CC(=O)OCC(=O)Nc2c(C(C)C)cccc2C(C)C)c(C)c1[N+](=O)[O-],-1,?,50%,4%,?,-3
Cc1cccc2sc(NC(=O)C3CCN(C(=O)c4ccco4)CC3)nc12,38*,?,15µM*,-20%,7.9µM*,40
CN1/C(=C\C(=O)C(F)F)C(C)(C)c2ccccc21,-1,3%,11%,18%,-2%,-5
Cc1ccc(S(=O)(=O)NC2(C(F)(F)F)NC(=O)N(c3ccc(F)cc3)C2=O)cc1 (configuration not stated),-4,2%[46.1 µM],-8%,14%,21%[46.1 µM],-3
CN1CCN(CC#CCC(O)(c2ccccc2)C2CCCC2)CC1 (configuration not stated),-3,18%,85%,-6%,-8%,6
Cc1ccccc1C(=O)NC(C(=O)Nc1nc2c(s1)CCCC2)C(C)C (configuration not stated),17*,?,4.7µM*,?,-17%,31*
Cc1nc(Nc2ccccc2)c2oc3ccc(Cl)cc3c2n1,18*,?,?,?,3%,43*
COc1ccc(OC)c(S(=O)(=O)N2CCC(C(=O)NCCC3=CCCCC3)CC2)c1,-3,14%,-19%,13µM*,15%,25
Cc1cc(NC(=O)CCN2C(=O)C3C4CCC(C4)C3C2=O)cc(C)c1Br (configuration not stated),6,?,0.93µM*,-2%,?,12
SMILES,CHX counter,MARV entry inh,Pf growth 96h,Pf growth 48h,LASV entry inh,Shiga inhibitor
CC(C)N(C#N)c1nc(N2CCOCC2)nc(N2CCOCC2)n1,-6,?,?,-25%,10%,-8
CCSc1nc(O)cc(=O)n1-c1ccc(OC)cc1,-4,?,20%,/,-16%,-11
CCc1cccc2sc(N3CCN(C(=O)c4ccc([N+](=O)[O-])o4)CC3)nc12,/,5µM*,0.52µM*,0.66µM*,?,/
Cc1cc(C)nc(NC(=NCCc2c[nH]c3ccccc23)NC(=O)Nc2cccc([N+](=O)[O-])c2)n1,5,-6%,58%,3.3µM*,0%,-6
CCOC(=O)c1c(NC(=O)COC(=O)Cc2ccccc2[N+](=O)[O-])sc(C(=O)N(C)C)c1C,/,-4%[46.1 µM],0%,?,1%,/
Cc1ccccc1N=C1NN=C(c2ccccc2F)CS1,49*,15µM*,1%,?,?,37*
Cc1cc(C(=O)Nc2nc3c(s2)CCCC3)cs1,40*,?,-14%,-38%,?,107*
Nn1c(SCc2cccc3ccccc23)nnc1-c1ccco1,7,3%,32%,28%,-5%,-14
O=C(CSCc1ccccc1)Nc1cc([N+](=O)[O-])ccc1F,1,/,5.2µM*,-16%,/,-7
COc1cccc([C@@H]2CC=C(C(=O)O)[C@H](c3ccc(Cl)cc3)N2S(=O)(=O)c2ccc(C)cc2)c1,/,/,9.3µM*,?,/,/
Cn1c(NCc2ccco2)nc2c1c(=O)n(Cc1ccc(Cl)cc1)c(=O)n2C,2,?,76%,9.3µM*,?,32
O=C(NCc1ccc(Cl)cc1)c1cc2ccccc2oc1=O,14,7%,5.2µM*,-5%,23%,11
COc1cccc(CN(Cc2ccccc2F)S(=O)(=O)c2ccc(S(=O)(=O)NCc3ccccc3)cc2)c1,-2,-22%,?,?,?,-13
Cc1cc(Nc2ccc(F)cc2)n2nc(C)nc2n1,4,/,?,/,/,14
Cc1ccc(NC(=O)c2sc(N)nc2C)cc1,37*,/,192%,106%,/,54*
CNC(=S)Nc1cc2oc3ccccc3c2cc1OC,0,11%[46.1 µM],40%,28%,9%[46.1 µM],18
O=C(Cc1cccs1)Nc1cccc([N+](=O)[O-])c1,23,?,?,11%,-1%,19
O=C(Nc1ccc(F)cc1)C1CC(=O)n2c(nc3ccccc32)N1 (configuration not stated),-5,?,0%,?,2%,-6
Cc1ccc(C(=O)Nc2cccc(C(F)(F)F)c2)cc1NC(=O)c1csc(-c2ccncc2)n1,8,/,?,-29%,/,8
Cc1ccc(S(=O)(=O)c2cc3ccccc3oc2=Nc2ccc3c(c2)OCCO3)cc1,2,?,?,3%,-19%,-5
O=S(=O)(c1ccccc1)c1nc(-c2ccccc2)oc1N1CCCCC1,24*,?,12%,/,-14%,77*
CCOc1ccc(C(=O)Nc2ccc(S(=O)(=O)Nc3nccc(C)n3)cc2)cc1OCC,-4,9%[46.1 µM],8.3µM*,-27%,25%[46.1 µM],-10
CN1CCN(CC(=O)N2c3ccccc3C(C)(c3ccccc3)CC2(C)C)CC1 (configuration not stated),-5,?,10µM*,?,?,-4
Cc1c(C(=O)N2CCCCC2)c(S(=O)(=O)NCc2ccc(N(C)C)cc2)c(C)n1C,2,-4%[46.1 µM],0.83µM*,-5%,5%[46.1 µM],3
COCc1ccc(C(=O)NC2CCCc3c2cnn3-c2ccc(C)c(C)c2)o1 (configuration not stated),26*,/,?,-10%,/,93
CCOc1ccc2[nH]c3nc(SCC(=O)NCC4CCCO4)nnc3c2c1 (configuration not stated),3,?,?,-21%,?,1
Cc1ccc(C)c(S(=O)(=O)N2CCN(C(=O)CNC(=O)c3ccc4ccccc4c3)CC2)c1,/,?,?,-5%,?,/
